We go through six compounds from PubChem BioAssay (EPA / NIEHS).

Usually AC50 stands for the concentration giving half of the maximal activity seen.

Some structures have more than one record in an assay (separate samples or runs), and their calls can disagree. Active and inactive are the calls of the source. How the source made its calls: active means hit-call score of the fitted dose curve at least 0.9, where 1 is the maximum; inactive means score below 0.9.

Read-out in experiment [1]: Matrix Metallopeptidase 1 (MMP1), MMP1 (gene 4312)
Briefly: BSK_BE3C_MMP1: BioMAP Diversity Plus: BE3C Assay for Matrix Metallopeptidase 1 (MMP1) Biomarker Activity (AID 2283024). Particulars: primary human bronchial epithelial cells; actives raise or lower the signal. Put shortly:
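Human primary bronchial epithelial cells (BE3C system) dosed for 24 h; MMP-1 quantified by ELISA. Bidirectional fit against DMSO; cytotoxicity tracked in parallel cultures by SRB total-protein staining.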

Experiment [2] can be described thus: BSK_3C_Vis: BioMAP Diversity Plus: 3C Assay for Morphology Visualization (AID 2283025).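 Further: fitted both ways so gain or loss versus DMSO counts.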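 On AC50: light microscopy image of cell morphology used as background control.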 As to conditions: primary human endothelial cells (HUVEC). Put shortly: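 Human umbilical vein endothelial cell morphology was inspected by light microscopy 24 h after chemical dosing; scored bidirectionally relative to DMSO.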
Read-out in experiment [3]: Pselectin, SELP (gene 6403)
Briefly: BSK_4H_Pselectin: BioMAP Diversity Plus: 4H Assay for Pselectin Biomarker Activity (AID 2283026). As to conditions: primary human endothelial cells (HUVEC); actives raise or lower the signal. The method in brief:
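Primary human umbilical vein endothelial cells were treated 24 h, and cell-surface P-selectin was then quantified by ELISA. Bidirectional fit versus DMSO; cytotoxicity checked in parallel cultures by SRB total-protein staining.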

Experiment [4] in a line: BSK_4H_SRB: Viability Assessment in the BioMAP Diversity Plus: 4H Assay (AID 2283027).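 On AC50: curves fitted both ways versus DMSO so AC50 may be loss or gain.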 As to conditions: primary human endothelial cells (HUVEC). Put shortly:
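Human umbilical vein endothelial cells were dosed with chemical and, after 24 h, fixed with 10% TCA, stained with 0.1% sulforhodamine B, and read at 560 nm to give total protein as a cytotoxicity measure. Bidirectional fitting relative to DMSO control.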

Read-out in experiment [5]: Thrombomodulin, THBD (gene 7056)
Briefly: BSK_3C_Thrombomodulin: BioMAP Diversity Plus: 3C Assay for Thrombomodulin Biomarker Activity (AID 2283029). Particulars: primary human endothelial cells (HUVEC); actives raise or lower the signal. The method in brief: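 Human umbilical vein endothelial cells were exposed to chemicals for 24 h; cell-surface thrombomodulin quantified by ELISA, with bidirectional fitting against DMSO baseline.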

Read-out in experiment [6]: Urokinase-type plasminogen activator receptor (uPAR), PLAUR (gene 5329)
Briefly: BSK_4H_uPAR: BioMAP Diversity Plus: 4H Assay for Urokinase-type plasminogen activator receptor (uPAR) Biomarker Activity (AID 2283030). As to conditions: primary human endothelial cells (HUVEC); actives raise or lower the signal. Put shortly: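 Human umbilical vein endothelial cells in the 4H system, 24 h after chemical dosing. Cell-surface uPAR measured by ELISA, fitted in both directions versus DMSO; cytotoxicity checked by SRB total protein in parallel cultures.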

Read-out in experiment [7]: Vascular endothelial growth factor receptor 2 (Homo sapiens) (UniProt P35968)
The experiment in a line: BSK_4H_VEGFRII: BioMAP Diversity Plus: 4H Assay for Vascular endothelial growth factor receptor 2 (VEGFR2) Biomarker Activity (AID 2283031).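 On AC50: cell-surface VEGFR2 protein level quantified by ELISA.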 Particulars: primary human endothelial cells (HUVEC); actives raise or lower the signal. The method in brief:
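Primary human umbilical vein endothelial cells (4H system), 24 h exposure; cell-surface VEGFR2 measured by ELISA. Bidirectional fitting versus DMSO; cytotoxicity checked in parallel by SRB total-protein staining.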

Read-out in experiment [8]: Human Leukocyte Antigen - DR isotype (HLADR), HLA-DRA (gene 3122)
Briefly: BSK_BE3C_HLADR: BioMAP Diversity Plus: BE3C Assay for Human Leukocyte Antigen - DR isotype (HLADR) Biomarker Activity (AID 2283032). Particulars: primary human bronchial epithelial cells; actives raise or lower the signal. The method in brief:
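Human primary bronchial epithelial cells (BE3C system) exposed to compound for 24 hours; cell-surface HLA-DR measured by ELISA, fitted bidirectionally relative to DMSO. Total protein by SRB in parallel cultures tracked cytotoxicity.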

Read-out in experiment [9]: Vascular cell adhesion molecule 1 (VCAM1), VCAM1 (gene 7412)
Briefly: BSK_4H_VCAM1: BioMAP Diversity Plus: 4H Assay for Vascular cell adhesion molecule 1 (VCAM1) Biomarker Activity (AID 2283033). As to conditions: primary human endothelial cells (HUVEC); actives raise or lower the signal. Put shortly: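 Primary human umbilical vein endothelial cells, 4H stimulation system, treated for 24 h; cell-surface VCAM-1 quantified by ELISA. Bidirectional fitting against DMSO; cytotoxicity tracked by SRB total-protein staining in parallel cultures.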

Read-out in experiment [10]: Interferon-gamma inducible Protein 10 (IP10), CXCL10 (gene 3627)
The experiment in a line: BSK_BE3C_IP10: BioMAP Diversity Plus: BE3C Assay for Interferon-gamma inducible Protein 10 (IP10) Biomarker Activity (AID 2283034). As to conditions: primary human bronchial epithelial cells; actives raise or lower the signal. Put shortly:
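Primary human bronchial epithelial cells, with IP-10 measured by ELISA 24 hours after chemical dosing. Bidirectional fit against DMSO; cytotoxicity checked by SRB total protein staining in parallel cultures.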

Read-out in experiment [11]: Monokine induced gamma interferon (MIG), CXCL9 (gene 4283)
The experiment in a line: BSK_BE3C_MIG: BioMAP Diversity Plus: BE3C Assay for Monokine induced gamma interferon (MIG) Biomarker Activity (AID 2283035). Particulars: primary human bronchial epithelial cells; actives raise or lower the signal. The method in brief:
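ELISA read-out of MIG in human lung bronchial epithelial primary cultures, 24 h post-dosing. Bidirectional curve fit vs DMSO baseline.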

Read-out in experiment [12]: Transforming growth factor beta 1 (TGFb1), TGFB1 (gene 7040)
The experiment in a line: BSK_BE3C_TGFb1: BioMAP Diversity Plus: BE3C Assay for Transforming growth factor beta 1 (TGFb1) Biomarker Activity (AID 2283036). Particulars: primary human bronchial epithelial cells; actives raise or lower the signal. The method in brief: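 Primary human bronchial epithelial cells dosed with chemical; TGF-b1 measured by ELISA 24 h after dosing. Bidirectional curve fitting against DMSO negative control; SRB total-protein staining in parallel cultures gauged cytotoxicity.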

Read-out in experiment [13]: Plasminogen activator inhibitor-1 (PAI1), SERPINE1 (gene 5054)
Briefly: BSK_BE3C_PAI1: BioMAP Diversity Plus: BE3C Assay for Plasminogen activator inhibitor-1 (PAI1) Biomarker Activity (AID 2283037). As to conditions: primary human bronchial epithelial cells; actives raise or lower the signal. The method in brief:
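Primary human bronchial epithelial cells (BE3C system) exposed 24 h; PAI-1 quantified by ELISA. Parallel sulforhodamine B staining of total protein flags cytotoxicity. Bidirectional fit versus DMSO.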

Read-out in experiment [14]: urokinase plasminogen activator (uPA), PLAU (gene 5328)
The experiment in a line: BSK_BE3C_uPA: BioMAP Diversity Plus: BE3C Assay for urokinase plasminogen activator (uPA) Biomarker Activity (AID 2283038).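 On outcome: uPA protein level quantified by ELISA in cell cultures; uPA read one day after compound addition.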 Particulars: primary human bronchial epithelial cells; actives raise or lower the signal. Put shortly: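 Primary human bronchial epithelial cells, uPA measured by ELISA 24 h after dosing. Bidirectional change relative to DMSO; cytotoxicity checked in parallel cultures by sulforhodamine B total-protein staining.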

Read-out in experiment [15]: Urokinase-type plasminogen activator receptor (uPAR), PLAUR (gene 5329)
Briefly: BSK_BE3C_uPAR: BioMAP Diversity Plus: BE3C Assay for Urokinase-type plasminogen activator receptor (uPAR) Biomarker Activity (AID 2283039).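 On outcome: cells exposed to compound for one day before measurement.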 As to conditions: primary human bronchial epithelial cells; actives raise or lower the signal. The method in brief: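 Primary human bronchial epithelial cells dosed for 24 h; uPAR quantified by ELISA with bidirectional fitting against DMSO. Overt cytotoxicity assessed in parallel cultures by SRB total-protein staining (0.1% SRB, 560 nm).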

Read-out in experiment [16]: Interleukin-6 (IL6), IL6 (gene 3569)
Briefly: BSK_CASM3C_IL6: BioMAP Diversity Plus: CASM3C Assay for Interleukin-6 (IL6) Biomarker Activity for (AID 2283040). Particulars: primary human coronary artery smooth muscle cells; actives raise or lower the signal.

Read-out in experiment [17]: Tissue plasminogen activator (tPA), PLAT (gene 5327)
The experiment in a line: BSK_BE3C_tPA: BioMAP Diversity Plus: BE3C Assay for Tissue plasminogen activator (tPA) Biomarker Activity (AID 2283041).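 On outcome: tPA level quantified by ELISA one day after compound addition.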 As to conditions: primary human bronchial epithelial cells; actives raise or lower the signal. Put shortly: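 Primary human bronchial epithelial cells in the BE3C system, exposed to compound for 24 h. tPA was quantified by ELISA; DMSO served as baseline, with gain or loss of signal fitted. Cytotoxicity checked in parallel cultures by SRB total-protein staining.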

Read-out in experiment [18]: Interleukin-8 (IL8), CXCL8 (gene 3576)
The experiment in a line: BSK_CASM3C_IL8: BioMAP Diversity Plus: CASM3C Assay for Interleukin-8 (IL8) Biomarker Activity (AID 2283042).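 Further: IL-8 protein level quantified by ELISA.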 Particulars: primary human coronary artery smooth muscle cells; actives raise or lower the signal.

Read-out in experiment [19]: Human Leukocyte Antigen - DR isotype (HLADR), HLA-DRA (gene 3122)
The experiment in a line: BSK_CASM3C_HLADR: BioMAP Diversity Plus: CASM3C Assay for Human Leukocyte Antigen - DR isotype (HLADR) Biomarker Activity (AID 2283043).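 Further: cell-surface HLA-DR protein level quantified by ELISA.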 Particulars: primary human coronary artery smooth muscle cells; actives raise or lower the signal.

A short description of experiment [20]: BSK_BE3C_SRB: Viability Assessment in the BioMAP Diversity Plus: BE3C Assay (AID 2283028).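 On AC50: fitted both ways so AC50 may mark signal gain or loss versus DMSO.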 As to conditions: primary human bronchial epithelial cells. The method in brief:
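Human bronchial epithelial primary cells in confluent culture, 24 h after chemical dosing; total protein by 0.1% SRB staining after 10% TCA fixation, read at 560 nm. Bidirectional fitting versus DMSO baseline.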

Take `COC[C@H](C)N(C(=O)CCl)c1c(C)csc1C`: the outcome in experiment [1], in experiment [2], in experiment [3], in [4], in experiment [5] and in experiment [6] was inactive. Also, the outcome in experiment [7], in experiment [8], in [9], in experiment [10], in experiment [11] and in [12] was inactive. Also, the outcome in [13], in [14], in [15], in experiment [16], in [17] and in experiment [18] was inactive. Also, the outcome in experiment [19] was inactive.
Take `C=C(C)C(=O)[O][Sn]([CH2]CCC)([CH2]CCC)[CH2]CCC`: the AC50 in [1] was 0.148 µM (active); in experiment [2], 0.468 µM (active); in [3], 0.148 µM (active); in [4], 0.148 µM (active); in [20], 148 nM (active); in [5], 1.16 µM (active). For the same compound, the AC50 is 148 nM (active) in [8]; 0.148 µM (active) in [9]; 336 nM (active) in experiment [10]; 147 nM (active) in experiment [11]; 146 nM (active) in experiment [12]; 146 nM (active) in experiment [13]. Moreover, the concentration at half-maximal activity (AC50) in experiment [14] is 215 nM (active); in experiment [15], 146 nM (active); in experiment [16], 148 nM (active); in experiment [17], 148 nM (active); in experiment [18] it was 359 nM (active); in experiment [19], 148 nM (active).
In the case of `COc1cc(-c2ccc(N)c(OC)c2)ccc1N`, the AC50 in experiment [1] is 4.7 µM (active). The result in experiment [1], in experiment [2], in experiment [3], in [4], in experiment [5] and in [7] was inactive. The outcome in experiment [8], in experiment [9], in experiment [10], in [11], in [12] and in experiment [13] was inactive. Also, the result in experiment [14], in [15], in [16], in experiment [17], in [18] and in [19] was inactive.
For `Cc1ccccc1N`, the outcome in experiment [1], in [2], in [3], in experiment [4], in experiment [20] and in experiment [5] was inactive. The result in [7], in experiment [8], in experiment [9], in experiment [10], in experiment [11] and in experiment [12] was inactive. Further, the outcome in experiment [13], in experiment [15], in experiment [16], in experiment [18] and in experiment [19] was inactive.
For `Oc1c(I)cc(I)cc1I`, the half-maximal activity concentration (AC50) is 6.77 µM (active) in experiment [1]; 13 µM (active) in [2]; 12.7 µM (active) in experiment [3]; 20 µM (active) in experiment [4]; 12.5 µM (active) in [7]; 3970 nM (active) in experiment [8]. Further, the half-maximal activity concentration (AC50) in experiment [9] is 20 µM (active); in experiment [10] it was 4410 nM (active); in experiment [13], 1830 nM (active); in experiment [15], 2310 nM (active); in experiment [17], 3340 nM (active). For the same compound, the outcome in experiment [20], in [5], in experiment [11], in [12], in [14] and in experiment [16] was inactive. The result in experiment [18] and in experiment [19] was inactive.
With `CC(C)CCCCCCOC(=O)c1ccccc1C(=O)OCCCCCCC(C)C`, the outcome in [1], in experiment [2], in experiment [3], in experiment [4], in experiment [20] and in experiment [5] was inactive. For the same compound, the result in experiment [7], in experiment [8], in experiment [9], in experiment [10], in experiment [11] and in [12] was inactive. Besides, the result in experiment [13], in [14], in experiment [15], in [16], in [17] and in [18] was inactive. Besides, in [19], the outcome was inactive.
